“And” between values parts separate entries of the source, which are not always exact repeats. Identical values can stand only once. Inconclusive results are not listed. The source made the active and inactive calls. Unless noted, calls come from the whole dose curve; as a rule, active = well fitted cell-killing curve with a large enough effect; inconclusive = small, poorly fitted or top-dose-only effect; inactive = flat fitted curve, though single readings scatter.
What was measured:
[1] = Cell Viability - LYMP2-023 (AID 975);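 note: cellular ATP measured by luciferase luminescence as viability proxy; series mostly up to about 92 µM; plate controls were DMSO only for no effect and 92 µM tetraoctylammonium bromide control for full effect; nearly all actives have a fitted effect of over 55% in size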
In short: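 Human lymphoblastoid cells (2500/well) were preincubated 5 hr at 37 C, then exposed to compounds for 24 hr at 37 C in complete medium. Cellular ATP was read by CellTiter-Glo luminescence, and AC50 came from Hill-equation fits.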

[2] = Cell Viability - LYMP2-002 (AID 977);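 note: series mostly up to about 92 µM; plate controls were DMSO only for no effect and 92 µM tetraoctylammonium bromide for full effect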
In short: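 Luminescent ATP readout (CellTiter-Glo, 30 min room temperature) after 24 h compound exposure at 37 C of a human lymphoblastoid line, 2500 cells/well. AC50 values derived by standard Hill fitting of qHTS concentration-response data.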

[3] = Cell Viability - LYMP2-006 (AID 978); note: series mostly up to about 92 µM; % is set by controls: 0 for no effect and ±100 for the full control effect; nearly all actives have a fitted effect of over 60% in size
In short: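 Human lymphoblastoid cells, 2500 per well, were preincubated 5 hr at 37 C, then exposed to compounds for 24 hr at 37 C in complete medium. Viability was read as intracellular ATP by CellTiter-Glo luminescence; AC50 from Hill-equation fits of qHTS concentration-response data.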

[4] = Cell Viability - LYMP2-007 (AID 979);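 note: cells exposed to compound for 24 h before reading; 0% = DMSO only and the negative end = 92 µM tetraoctylammonium bromide; nearly all actives have a fitted effect of over 60% in size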
In short: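 Human lymphoblastoid cells (2500/well) were plated in complete medium, incubated 5 hr at 37 C, then exposed to compounds for 24 hr at 37 C. Intracellular ATP was read by CellTiter-Glo luminescence after 30 min at room temperature; AC50 from Hill fits.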

[5] = Cell Viability - LYMP2-008 (AID 980); note: % is set by controls: 0 for no effect and ±100 for the full control effect; nearly all actives have a fitted effect of over 60% in size
In short: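 Human lymphoblastoid cells (2500/well) were plated, held 5 hr at 37 C, then exposed to compounds for 24 hr at 37 C in complete medium. Intracellular ATP was read by CellTiter-Glo luminescence; AC50 from Hill-fitted concentration-response.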

[6] = Cell Viability - LYMP2-010 (AID 981); note: % is set by controls: 0 for no effect and ±100 for the full control effect; nearly all actives have a fitted effect of over 55% in size
In short: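 Human lymphoblastoid LYMP2-010 cells (2500/well) were preincubated 5 hr at 37 C, then exposed to compounds for 24 hr at 37 C in complete medium. Intracellular ATP was measured by CellTiter-Glo luminescence after 30 min at room temperature; AC50 from Hill-fitted concentration-response.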

[7] = Cell Viability - LYMP2-012 (AID 982);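 note: cellular ATP by luciferase luminescence where a drop means cytotoxicity; cells exposed to compound for one day before reading; 0% = DMSO only and full loss = 92 µM tetraoctylammonium bromide; nearly all actives have a fitted effect of over 55% in size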
[8] = Cell Viability - LYMP2-014 (AID 983);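 note: series mostly up to about 92 µM; plate controls were DMSO only for no effect and 92 µM tetraoctylammonium bromide for full effect; nearly all actives have a fitted effect of over 50% in size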
In short: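 Human lymphoblastoid cells (2500/well) were pre-incubated 5 hr at 37 C, then exposed to compounds in complete medium for 24 hr at 37 C. Intracellular ATP was read by CellTiter-Glo luminescence after 30 min at room temperature; AC50 from Hill fits.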

[9] = Cell Viability - LYMP2-016 (AID 984); note: % is set by controls: 0 for no effect and ±100 for the full control effect; nearly all actives have a fitted effect of over 55% in size
In short: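 Human lymphoblastoid cells (LYMP2-016), 2500/well in complete medium, preincubated 5 hr at 37 C, then compound-treated 24 hr at 37 C. Intracellular ATP read by CellTiter-Glo luminescence after 30 min at room temperature; AC50 from Hill-equation concentration-response fits.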

[10] = Cell Viability - LYMP2-018 (AID 985);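 note: compound exposure lasted 24 hr at 37 °C; plate controls were DMSO only for no effect and tetraoctylammonium bromide at 92 µM for full effect; nearly all actives have a fitted effect of over 50% in size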
In short: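 Human lymphoblastoid cells (2500/well) were pre-incubated 5 hr at 37 C, then exposed to compounds for 24 hr at 37 C in complete medium. Viability was read as intracellular ATP by CellTiter-Glo luminescence; AC50 values came from Hill-equation fits.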

[11] = Cell Viability - LYMP2-020 (AID 986)
In short: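 Human lymphoblastoid cells, 2500/well, were pre-incubated 5 hr at 37 C, then exposed to compounds for 24 hr at 37 C in complete medium. Intracellular ATP was read by CellTiter-Glo luminescence, and AC50 was derived by Hill fitting of concentration-response data.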

[12] = Cell Viability - LYMP2-022 (AID 987)
In short: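 Human lymphoblastoid cells, 2500/well, preincubated 5 hr at 37 C, then exposed to compounds over a concentration range for 24 hr at 37 C in complete medium. Viability read as intracellular ATP by CellTiter-Glo luminescence after 30 min at room temperature; AC50 from Hill fits.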

[13] = Cell Viability - LYMP2-026 (AID 989); note: % is set by controls: 0 for no effect and ±100 for the full control effect; nearly all actives have a fitted effect of over 50% in size
In short: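 Human lymphoblastoid cells (2500/well) in complete medium were preincubated 5 hr at 37 C, then exposed to compounds for 24 hr at 37 C. Cellular ATP was read by CellTiter-Glo luminescence; AC50 from Hill-equation fits of concentration-response data.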

[14] = Cell Viability - LYMP1-002 - Assay at 40 hr (AID 994);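 note: 0% = DMSO only and full inhibition = 92 µM tetraoctylammonium bromide; nearly all actives have a fitted effect of over 60% in size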
In short: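 Human lymphoblastoid cells, 2500/well in complete medium, were preincubated 5 hr at 37 C, then exposed to compounds for 40 hr at 37 C. Intracellular ATP was read by CellTiter-Glo luminescence after 30 min at room temperature; AC50 from Hill-equation fits.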

[15] = qHTS Assay for Identification of Small Molecule Inducers of Hypoxia Response (AID 2120; active = well fitted curve in the direction sought with a large enough effect in the signal ratio, with a control signal flat, not every such curve was filed as active; the % refers to the signal ratio; note: 0% is about no effect)
In short: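 HRE-beta-lactamase reporter in CellSensor HRE-bla ME-180 cells, 2500 cells/well in Opti-MEM with 0.5% dialyzed FBS; compounds tested as titration series, 17 h at 37 degrees C. CCF4 substrate 2.5 h at room temperature; AC50 from 460/530 nm ratio.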

[16] = target: Glucocorticoid receptor (Homo sapiens) (UniProt P04150); test: qHTS assay for small molecule agonists of glucocorticoid receptor signaling (AID 588532; active = well fitted curve in the direction sought with a large enough effect in the signal ratio, with a control signal flat; the % refers to the signal ratio;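 note: 100% = dexamethasone at 0.1 µM and 0% = DMSO only wells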); conditions: HeLa MMTV-bla, beta-lactamase ratio, agonist, 18 h; stronger effect = higher value; percent of dexamethasone control, DMSO zero
In short: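 MMTV-bla HeLa, beta-lactamase reporter; medium with 1% charcoal/dextran-stripped FBS; cpds up to 92 uM, 18 h, 37 C; CCF4 readout 460/530 nm; Hill fit → EC50, efficacy vs 0.1 uM dexamethasone = 100%.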

[17] = target: Glucocorticoid receptor (Homo sapiens) (UniProt P04150); test: qHTS assay for small molecule antagonists of glucocorticoid receptor signaling (AID 588533; active = well fitted inhibition curve with a large enough effect in the signal ratio, with a control signal flat, not every such curve was filed as active; the % refers to the signal ratio;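 note: cells stimulated with 2 nM dexamethasone as agonist; % is set by controls: 0 for no effect and ±100 for the full control effect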)
In short: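 Antagonist-mode qHTS: compound titrations added to GRE-bla HeLa cells, then dexamethasone 2 nM final; 18 h, 37 C. CCF4 FRET fluorescence normalized to dexamethasone and DMSO; IC50 from Hill fit.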

[18] = qHTS assay for small molecule antagonists of peroxisome proliferator-activated receptor delta signaling (AID 588535; active = well fitted inhibition curve with a large enough effect in the signal ratio, with a control signal flat, not every such curve was filed as active; the % refers to the signal ratio;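 for max response: cells co-treated with a PPAR-delta agonist as stimulator during compound exposure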); conditions: HEK293T PPARd-UAS-bla, beta-lactamase FRET ratio, 18 h; 460 nm channel
In short: (§1)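 GeneBLAzer PPAR-delta-UAS-bla HEK293T cells in medium with 2% charcoal/dextran FBS were preincubated 5 hrs at 37 C, then given compounds, incubated 18 hrs at 37 C, and read by CCF4 beta-lactamase fluorescence; IC50 from Hill fits.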

[19] = target: Peroxisome proliferator-activated receptor delta (Homo sapiens) (UniProt Q03181); test: as above
In short: as §1

[20] = target: Vitamin D3 receptor (Homo sapiens) (UniProt P11473); test: qHTS assay for small molecule antagonists of vitamin D receptor signaling (AID 588541; calls by dose curve;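 note: receptor activated by calcitriol during compound treatment; series mostly up to about 77 µM; % is set by controls: 0 for no effect and ±100 for the full control effect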)
In short: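 VDR-UAS-bla HEK293T cells (2000/well, 2% charcoal-stripped FBS) were treated with titrated compounds plus 1-alpha,25-dihydroxyvitamin D3 (50 nM or 3 nM final) for 16 h at 37 C. CCF4 beta-lactamase fluorescence was read; Hill fits gave IC50.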

[21] = target: Vitamin D3 receptor (Homo sapiens) (UniProt P11473); test: qHTS assay for small molecule agonists of vitamin D receptor signaling (AID 588543; calls by dose curve;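 note: 0% = DMSO basal and 100% = reference agonist control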)
In short: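 GeneBLAzer VDR-UAS-bla HEK293T cells in 2% charcoal-stripped FBS medium were dosed with compound titrations for 16 h at 37 °C; CCF4 β-lactamase readout (405 nm ex, 460/530 nm em). EC50 and efficacy from Hill fits, normalized to 50 nM calcitriol (100%) and DMSO (0%).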

[22] = qHTS assay for small molecule agonists of retinoid X receptor alpha signaling (AID 588544); conditions: HEK293T RXRa-UAS-bla, beta-lactamase reporter, 18 h; 530 nm emission

Chain of Vitamin D3 receptor (Homo sapiens) (P11473 whole entry, looked up): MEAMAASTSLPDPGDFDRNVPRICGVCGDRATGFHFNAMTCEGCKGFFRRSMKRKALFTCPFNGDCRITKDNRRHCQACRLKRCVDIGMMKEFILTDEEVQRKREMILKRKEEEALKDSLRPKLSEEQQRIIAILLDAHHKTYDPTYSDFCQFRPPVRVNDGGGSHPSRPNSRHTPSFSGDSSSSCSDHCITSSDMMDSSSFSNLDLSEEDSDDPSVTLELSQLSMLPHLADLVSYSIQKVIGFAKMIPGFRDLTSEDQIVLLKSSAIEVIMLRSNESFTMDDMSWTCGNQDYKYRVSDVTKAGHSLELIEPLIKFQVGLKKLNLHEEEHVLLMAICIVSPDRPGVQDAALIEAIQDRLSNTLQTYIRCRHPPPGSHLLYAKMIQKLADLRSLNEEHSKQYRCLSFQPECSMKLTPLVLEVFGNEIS
Chain of Glucocorticoid receptor (Homo sapiens) (P04150 whole entry, looked up): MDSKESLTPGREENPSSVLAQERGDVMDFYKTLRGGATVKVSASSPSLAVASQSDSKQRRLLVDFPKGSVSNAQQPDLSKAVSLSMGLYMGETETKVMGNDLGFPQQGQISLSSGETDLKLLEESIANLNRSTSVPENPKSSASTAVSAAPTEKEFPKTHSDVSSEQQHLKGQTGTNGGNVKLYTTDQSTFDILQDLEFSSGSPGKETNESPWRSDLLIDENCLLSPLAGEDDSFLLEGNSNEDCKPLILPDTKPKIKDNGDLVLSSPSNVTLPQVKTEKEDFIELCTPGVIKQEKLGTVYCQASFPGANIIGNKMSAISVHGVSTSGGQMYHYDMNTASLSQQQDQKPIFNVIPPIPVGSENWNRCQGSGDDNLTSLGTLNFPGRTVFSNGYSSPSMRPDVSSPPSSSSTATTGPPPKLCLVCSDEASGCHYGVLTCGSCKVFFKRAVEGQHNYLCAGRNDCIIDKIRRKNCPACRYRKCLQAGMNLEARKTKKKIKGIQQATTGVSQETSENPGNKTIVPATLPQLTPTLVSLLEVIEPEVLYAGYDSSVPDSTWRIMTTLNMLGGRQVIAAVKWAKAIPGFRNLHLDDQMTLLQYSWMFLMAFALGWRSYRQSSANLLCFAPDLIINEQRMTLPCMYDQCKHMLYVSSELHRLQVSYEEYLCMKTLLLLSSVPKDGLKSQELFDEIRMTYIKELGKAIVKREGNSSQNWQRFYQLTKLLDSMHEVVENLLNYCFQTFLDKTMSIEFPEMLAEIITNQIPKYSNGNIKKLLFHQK
Chain of Peroxisome proliferator-activated receptor delta (Homo sapiens) (Q03181 whole entry, looked up): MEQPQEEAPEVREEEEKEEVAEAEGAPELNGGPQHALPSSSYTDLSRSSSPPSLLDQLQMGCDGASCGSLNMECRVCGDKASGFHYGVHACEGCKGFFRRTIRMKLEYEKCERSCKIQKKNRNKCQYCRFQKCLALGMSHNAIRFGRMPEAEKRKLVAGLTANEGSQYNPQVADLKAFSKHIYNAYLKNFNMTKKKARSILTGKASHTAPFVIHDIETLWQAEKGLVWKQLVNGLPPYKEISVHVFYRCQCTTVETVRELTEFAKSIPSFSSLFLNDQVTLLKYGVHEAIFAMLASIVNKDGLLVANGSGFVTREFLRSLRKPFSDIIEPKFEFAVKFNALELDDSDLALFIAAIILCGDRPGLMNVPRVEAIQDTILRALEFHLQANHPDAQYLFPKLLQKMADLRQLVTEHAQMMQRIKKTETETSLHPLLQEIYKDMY

CCOc1cc(C=O)ccc1O
11.5%: max response [22]
-4.7%: max response [18]
inactive: outcome [1] | outcome [2] | outcome [3] | outcome [4] | outcome [5] | Potency [6] | outcome [7] | outcome [8] | outcome [9] | outcome [10] | outcome [11] | outcome [12] | outcome [13] | Potency [14] | outcome [15] | activation [16] 0.229% and -4.79% | Potency [17] | outcome [19] | outcome [20] | Potency [21]

— PubChem BioAssay (NCATS)
